# Records with an inconclusive call do not appear. The source made the active and inactive calls. Rule for the calls, unless noted: active = hit-call score of the fitted dose curve at least 0.9, where 1 is the maximum; inactive = score below 0.9.
# Experiments:
# [1] = target: Bile acid receptor (Homo sapiens) (UniProt Q96RI1); assay: ATG_FXR_TRANS: Attagene TRANS-FACTORIAL HepG2 Assay for Farnesoid X Receptor (FXR) (AID 2282979; active = hit-call score of the fitted dose curve at least 0.9, where 1 is the maximum;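 note: hits raise reporter mRNA above DMSO so AC50 marks FXR activation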); conditions: HepG2 Attagene TRANS FXR-GAL4 reporter transcription
# Chain of Bile acid receptor (Homo sapiens) (Q96RI1 whole entry, looked up, the tested form may be a part): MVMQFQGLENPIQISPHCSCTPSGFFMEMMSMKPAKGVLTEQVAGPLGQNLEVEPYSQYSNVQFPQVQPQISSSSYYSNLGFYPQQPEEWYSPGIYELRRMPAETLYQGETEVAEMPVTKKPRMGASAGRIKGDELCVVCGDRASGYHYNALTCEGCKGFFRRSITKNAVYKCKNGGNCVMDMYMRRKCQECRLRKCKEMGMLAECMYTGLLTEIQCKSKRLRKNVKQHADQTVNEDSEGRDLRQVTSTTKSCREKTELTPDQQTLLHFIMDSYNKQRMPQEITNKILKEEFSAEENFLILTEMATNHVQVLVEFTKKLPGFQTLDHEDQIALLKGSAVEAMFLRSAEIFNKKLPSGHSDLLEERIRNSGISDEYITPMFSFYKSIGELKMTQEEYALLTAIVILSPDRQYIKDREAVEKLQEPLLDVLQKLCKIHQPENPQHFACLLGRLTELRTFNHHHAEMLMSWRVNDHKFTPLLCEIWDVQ
# Outline: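 Chimeric FXR-GAL4 activity in transiently transfected human HepG2 liver cells is scored as induction of reporter mRNA after 24 h of dosing. Detection uses RT-PCR with fluorescent labelling and capillary electrophoresis, with DMSO serving as baseline.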
# [2] = ATG_M_32_TRANS: Attagene TRANS-FACTORIAL HepG2 Assay for M32 Transcription Factor (Internal Marker) (AID 2282984; active = hit-call score of the fitted dose curve at least 0.9, where 1 is the maximum;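 note: transcript level of a background control reporter unit measured by RT-PCR and capillary electrophoresis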); conditions: HepG2 Attagene TRANS M32 internal marker reporter
# Outline: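 Human hepatoma HepG2, transient MRTU transfection, 24 h treatment. RNA → RT-PCR → fluorescent primer extension → HpaI digest (2 h, 37 C) → CE. Positive-direction fit vs DMSO.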
# [3] = target: Nuclear receptor subfamily 4 group A member 2 (Homo sapiens) (UniProt P43354); assay: ATG_NURR1_TRANS: Attagene TRANS-FACTORIAL HepG2 Assay for human Nuclear Receptor Related Protein 1 (NURR1) (AID 2282985; active = hit-call score of the fitted dose curve at least 0.9, where 1 is the maximum); conditions: HepG2 Attagene TRANS reporter, mRNA readout
# Chain of Nuclear receptor subfamily 4 group A member 2 (Homo sapiens) (P43354 whole entry, looked up): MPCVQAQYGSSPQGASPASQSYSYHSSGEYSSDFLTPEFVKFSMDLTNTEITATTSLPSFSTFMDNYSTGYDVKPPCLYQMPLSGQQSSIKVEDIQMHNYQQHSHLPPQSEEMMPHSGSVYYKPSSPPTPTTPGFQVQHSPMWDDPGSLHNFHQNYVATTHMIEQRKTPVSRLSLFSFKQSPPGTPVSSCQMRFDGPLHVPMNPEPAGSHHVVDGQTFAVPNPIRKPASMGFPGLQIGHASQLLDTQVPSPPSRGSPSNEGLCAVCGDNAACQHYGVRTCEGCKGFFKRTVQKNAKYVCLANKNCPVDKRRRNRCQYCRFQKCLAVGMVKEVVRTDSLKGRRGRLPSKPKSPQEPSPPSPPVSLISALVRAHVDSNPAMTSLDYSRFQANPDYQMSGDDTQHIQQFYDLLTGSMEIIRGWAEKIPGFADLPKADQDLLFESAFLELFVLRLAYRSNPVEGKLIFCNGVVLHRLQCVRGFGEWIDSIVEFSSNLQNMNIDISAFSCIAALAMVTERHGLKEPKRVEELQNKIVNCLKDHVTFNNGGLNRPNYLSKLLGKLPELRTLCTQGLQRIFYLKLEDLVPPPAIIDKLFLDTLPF
# Outline: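 After 24 h chemical dosing, total RNA from transiently transfected HepG2 cells was reverse-transcribed and reporter cDNA PCR-amplified, FAM-labelled and analysed by capillary electrophoresis. Activity fitted in positive direction, DMSO as negative control.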
# [4] = target: Transcriptional activator Myb (Homo sapiens) (UniProt P10242); assay: ATG_Myb_CIS: Attagene CIS-FACTORIAL HepG2 Assay for human Myeloblastosis (Myb) Proto-Oncogene Transcription Factor (AID 2282986); conditions: HepG2 Attagene CIS-FACTORIAL Myb reporter transcription; actives raise or lower the signal
# Chain of Transcriptional activator Myb (Homo sapiens) (P10242 whole entry, looked up): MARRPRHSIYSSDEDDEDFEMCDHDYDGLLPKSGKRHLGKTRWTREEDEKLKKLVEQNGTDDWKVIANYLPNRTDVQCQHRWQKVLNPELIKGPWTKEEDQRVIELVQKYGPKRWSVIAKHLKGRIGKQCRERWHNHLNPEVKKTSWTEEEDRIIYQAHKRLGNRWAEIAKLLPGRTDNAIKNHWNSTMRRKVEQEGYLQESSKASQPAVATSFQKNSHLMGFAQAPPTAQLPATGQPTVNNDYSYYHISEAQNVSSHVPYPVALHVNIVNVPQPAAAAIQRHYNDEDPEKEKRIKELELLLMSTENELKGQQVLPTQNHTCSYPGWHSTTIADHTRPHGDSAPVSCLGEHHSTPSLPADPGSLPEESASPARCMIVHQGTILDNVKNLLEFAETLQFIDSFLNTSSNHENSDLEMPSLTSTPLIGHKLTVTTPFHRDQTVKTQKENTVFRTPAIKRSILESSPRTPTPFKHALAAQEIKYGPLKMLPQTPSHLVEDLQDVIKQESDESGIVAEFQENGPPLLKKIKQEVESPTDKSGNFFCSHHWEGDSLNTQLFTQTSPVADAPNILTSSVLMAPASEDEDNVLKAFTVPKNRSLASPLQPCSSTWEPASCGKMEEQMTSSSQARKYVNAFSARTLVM
# Outline: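 Fluorescence signals from capillary electrophoresis of RT-PCR-amplified reporter cDNA give the read-out. Cells: HepG2 transfected with multiple cis-regulated reporter units. Exposure lasts 24 hours; DMSO defines baseline for gain or loss of signal.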
# [5] = target: Nuclear respiratory factor 1 (Homo sapiens) (UniProt Q16656); assay: ATG_NRF1_CIS: Attagene CIS-FACTORIAL HepG2 Assay for human Nuclear Respiratory Factor 1 (NRF1) Orphan Gene (AID 2282987); conditions: HepG2 NRF1 cis-element reporter, Attagene multiplex; actives raise or lower the signal
# Chain of Nuclear respiratory factor 1 (Homo sapiens) (Q16656 whole entry, looked up): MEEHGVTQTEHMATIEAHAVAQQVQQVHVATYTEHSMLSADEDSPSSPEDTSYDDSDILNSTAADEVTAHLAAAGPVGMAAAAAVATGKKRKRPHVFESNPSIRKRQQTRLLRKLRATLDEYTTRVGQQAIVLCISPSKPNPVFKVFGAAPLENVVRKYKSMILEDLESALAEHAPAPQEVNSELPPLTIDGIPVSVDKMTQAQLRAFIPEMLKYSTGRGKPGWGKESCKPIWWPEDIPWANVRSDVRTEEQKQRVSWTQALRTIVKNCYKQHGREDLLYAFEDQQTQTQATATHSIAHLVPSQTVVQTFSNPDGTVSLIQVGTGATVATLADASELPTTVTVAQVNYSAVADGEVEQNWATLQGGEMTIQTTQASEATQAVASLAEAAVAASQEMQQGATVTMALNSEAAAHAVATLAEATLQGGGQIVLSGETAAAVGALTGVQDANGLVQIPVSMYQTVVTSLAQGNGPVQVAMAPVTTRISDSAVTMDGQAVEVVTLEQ
# Outline: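 Transcriptional reporter readout, one component of a 52-endpoint multiplexed HepG2 panel. Exposure 24 h; mRNA detected via RT-PCR and fluorescent capillary electrophoresis; fitting in both directions against DMSO.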
# [6] = ATG_NFI_CIS: Attagene CIS-FACTORIAL HepG2 Assay for human Nuclear Factor I (NFI) (AID 2282989); conditions: HepG2 cis-regulatory reporter, NFI response element transcription; actives raise or lower the signal
# Outline: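 Transfected HepG2 liver cells, exposed 24 h, supplied total RNA for oligo(dT) reverse transcription and reporter-specific PCR. Labelled, HpaI-cut fragments were sized by capillary electrophoresis; DMSO set the baseline for bidirectional fitting.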
# [7] = target: Myc proto-oncogene protein (Homo sapiens) (UniProt P01106); assay: ATG_Myc_CIS: Attagene CIS-FACTORIAL HepG2 Assay for human Myelocytomatosis (Myc) Proto-Oncogene Transcription Factor (AID 2282990); conditions: HepG2, Attagene cis-reporter transcription factor activity; actives raise or lower the signal
# Chain of Myc proto-oncogene protein (Homo sapiens) (P01106 whole entry, looked up): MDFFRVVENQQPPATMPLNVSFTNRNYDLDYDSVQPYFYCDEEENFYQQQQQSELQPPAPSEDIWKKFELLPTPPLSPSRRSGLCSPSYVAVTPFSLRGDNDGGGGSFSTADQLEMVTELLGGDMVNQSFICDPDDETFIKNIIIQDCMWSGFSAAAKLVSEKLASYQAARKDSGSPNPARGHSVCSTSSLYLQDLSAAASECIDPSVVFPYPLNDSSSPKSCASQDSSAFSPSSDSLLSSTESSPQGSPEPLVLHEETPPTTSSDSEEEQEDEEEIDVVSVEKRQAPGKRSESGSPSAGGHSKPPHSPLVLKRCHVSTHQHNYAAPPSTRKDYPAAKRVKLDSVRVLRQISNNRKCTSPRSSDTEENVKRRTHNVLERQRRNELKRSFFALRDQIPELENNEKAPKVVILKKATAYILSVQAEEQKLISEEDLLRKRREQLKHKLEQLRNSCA
# Outline: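 DMSO-normalised, bidirectionally fitted reporter mRNA signal. HepG2 cells transfected with cis reporter constructs, treated 24 h; transcripts detected by RT-PCR, 6-FAM primer extension and CE.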
# [8] = ATG_NRF2_ARE_CIS: Attagene CIS-FACTORIAL HepG2 Assay for human Nuclear Factor Erythroid 2 Related Factor 2 (NFR2) response to Antioxidant Response Elements (ARE) (AID 2282992); conditions: HepG2 Attagene ARE/NRF2 reporter, transcription factor activity; actives raise or lower the signal;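 for AC50: reporter mRNA level measured by RT-PCR and capillary electrophoresis fluorescence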
# Outline: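 HepG2 cells transiently transfected with multiplexed cis-regulated reporter transcription units measure endogenous transcription factor activity. Reporter mRNA at 24 h is quantified by RT-PCR, fluorescent labelling and capillary electrophoresis, with bidirectional fitting relative to DMSO.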
# [9] = ATG_Oct_MLP_CIS: Attagene CIS-FACTORIAL HepG2 Assay for human Octamer-Binding Transcription Factor (Oct) (AID 2282993); conditions: HepG2 Attagene cis-factorial Oct reporter, mRNA; actives raise or lower the signal
# Outline: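 Using HepG2 cells bearing transfected cis-reporter constructs, mRNA induction was read after 24 h by fluorescent RT-PCR and capillary electrophoresis, with DMSO defining baseline for gain- or loss-of-signal fits.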
# [10] = target: Cellular tumor antigen p53 (Homo sapiens) (UniProt P04637); assay: ATG_p53_CIS: Attagene CIS-FACTORIAL HepG2 Assay for human p53 Transcription Factor (AID 2282994); conditions: HepG2 p53 cis-element reporter, Attagene mRNA; actives raise or lower the signal
# Chain of Cellular tumor antigen p53 (Homo sapiens) (P04637 whole entry, looked up): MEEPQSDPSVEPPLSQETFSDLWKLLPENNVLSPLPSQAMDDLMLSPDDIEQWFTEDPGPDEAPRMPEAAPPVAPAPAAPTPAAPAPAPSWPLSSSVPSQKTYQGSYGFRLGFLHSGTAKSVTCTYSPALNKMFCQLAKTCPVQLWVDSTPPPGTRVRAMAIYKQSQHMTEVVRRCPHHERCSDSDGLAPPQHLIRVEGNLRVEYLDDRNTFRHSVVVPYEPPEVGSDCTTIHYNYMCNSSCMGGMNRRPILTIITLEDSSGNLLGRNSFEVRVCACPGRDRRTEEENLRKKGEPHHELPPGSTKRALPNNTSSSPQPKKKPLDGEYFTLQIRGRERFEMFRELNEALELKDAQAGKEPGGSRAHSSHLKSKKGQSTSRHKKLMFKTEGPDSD
# Outline: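 HepG2 cells transiently transfected with multiplexed cis-regulated reporter transcription units read endogenous TF activity. After 24 h compound exposure, reporter mRNA was quantified by RT-PCR, fluorescent labelling, HpaI digestion and capillary electrophoresis; bidirectional fits versus DMSO baseline.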
# [11] = target: Oxysterols receptor LXR-alpha (Homo sapiens) (UniProt Q13133); assay: ATG_LXRa_TRANS: Attagene TRANS-FACTORIAL HepG2 Assay for human Liver X Receptor alpha (LXRa) (AID 2282980; active = hit-call score of the fitted dose curve at least 0.9, where 1 is the maximum); conditions: HepG2 Attagene TRANS reporter, LXRa transactivation
# Chain of Oxysterols receptor LXR-alpha (Homo sapiens) (Q13133 whole entry, looked up): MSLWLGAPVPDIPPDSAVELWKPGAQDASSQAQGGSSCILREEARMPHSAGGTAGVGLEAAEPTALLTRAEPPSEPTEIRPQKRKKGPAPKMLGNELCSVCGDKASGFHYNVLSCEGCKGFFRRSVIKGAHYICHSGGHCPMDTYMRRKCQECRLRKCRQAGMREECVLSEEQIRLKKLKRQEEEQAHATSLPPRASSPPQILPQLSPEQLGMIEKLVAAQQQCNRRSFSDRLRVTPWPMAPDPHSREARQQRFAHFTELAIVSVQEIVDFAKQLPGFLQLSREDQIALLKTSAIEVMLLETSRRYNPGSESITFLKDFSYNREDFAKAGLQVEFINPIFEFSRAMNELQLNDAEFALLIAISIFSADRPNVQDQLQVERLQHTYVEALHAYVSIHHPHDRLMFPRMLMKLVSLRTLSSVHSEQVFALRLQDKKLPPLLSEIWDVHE
# Outline: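 Transient HepG2 transfectants, 24 h dosing, RT-PCR/CE mRNA reporter quantitation; gain-of-signal vs DMSO.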
# [12] = target: Oxysterols receptor LXR-beta (Homo sapiens) (UniProt P55055); assay: ATG_LXRb_TRANS: Attagene TRANS-FACTORIAL HepG2 Assay for human Liver X Receptor beta (LXRb) (AID 2282981; active = hit-call score of the fitted dose curve at least 0.9, where 1 is the maximum); conditions: HepG2 Attagene TRANS GAL4-LXRb reporter, mRNA
# Outline: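 In this TRANS format, exogenous chimeric NR-Gal4 protein activity, not endogenous factors, drives reporter expression in transfected human HepG2 cells. Exposure lasted 24 h; reporter mRNA was read by fluorescent capillary electrophoresis.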
# [13] = target: Hepatocyte nuclear factor 4-alpha (Homo sapiens) (UniProt P41235); assay: ATG_HNF4a_TRANS: Attagene TRANS-FACTORIAL HepG2 Assay for human Hepatocyte Nuclear Factor 4 alpha (HNF4a) (AID 2282982; active = hit-call score of the fitted dose curve at least 0.9, where 1 is the maximum); conditions: HepG2 HNF4a transactivation reporter, mRNA readout
# Chain of Hepatocyte nuclear factor 4-alpha (Homo sapiens) (P41235 whole entry, looked up, the tested form may be a part): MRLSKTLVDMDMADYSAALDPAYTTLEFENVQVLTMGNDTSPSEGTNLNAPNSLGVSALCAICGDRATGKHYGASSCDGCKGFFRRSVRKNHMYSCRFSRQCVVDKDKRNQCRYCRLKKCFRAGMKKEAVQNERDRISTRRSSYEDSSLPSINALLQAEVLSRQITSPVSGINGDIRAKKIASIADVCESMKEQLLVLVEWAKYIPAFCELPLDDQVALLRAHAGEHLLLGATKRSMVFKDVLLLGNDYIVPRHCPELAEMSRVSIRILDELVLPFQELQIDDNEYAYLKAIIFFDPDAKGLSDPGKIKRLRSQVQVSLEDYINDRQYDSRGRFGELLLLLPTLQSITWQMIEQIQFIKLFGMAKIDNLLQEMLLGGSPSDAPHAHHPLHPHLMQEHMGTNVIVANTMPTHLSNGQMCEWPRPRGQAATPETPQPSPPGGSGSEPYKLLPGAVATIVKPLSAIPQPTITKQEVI
# Outline: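 Cells used were human HepG2, transiently carrying GAL4-UAS reporter units read out against exogenous NR-GAL4 chimeras. Reporter transcript levels after 24 h dosing were quantified by fluorescent RT-PCR and capillary electrophoresis.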
# [14] = ATG_M_06_TRANS: Attagene TRANS-FACTORIAL HepG2 Assay for M06 Transcription Factor (Internal Marker) (AID 2282983; active = hit-call score of the fitted dose curve at least 0.9, where 1 is the maximum); conditions: HepG2 Attagene TRANS M06 internal marker reporter
# Outline: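 Measured by capillary electrophoresis of fluorescently labelled RT-PCR products, this endpoint reflects reporter mRNA in HepG2 cells harbouring exogenous NR-GAL4 reporter constructs after 24 h exposure, with DMSO as baseline.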
# [15] = ATG_NF_kB_CIS: Attagene CIS-FACTORIAL HepG2 Assay for human Nuclear Factor Kappa B (NF-kB) (AID 2282991); conditions: HepG2 Attagene cis-factorial NF-kB reporter mRNA; actives raise or lower the signal
# Outline: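 HepG2, transient multi-reporter transfection, cis promoter elements (endogenous TFs). 24 h exposure. Total RNA → RT → PCR → 6-FAM label → HpaI → CE. Gain/loss vs DMSO.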
# [16] = BSK_3C_TissueFactor: BioMAP Diversity Plus: 3C Assay for Tissue Factor Biomarker Activity (AID 2282997); conditions: BioMAP 3C HUVEC, tissue factor biomarker readout; actives raise or lower the signal
# Outline: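 Values derive from bidirectional curve fitting against DMSO of Tissue Factor ELISA signals, taken 24 h after dosing primary human umbilical vein endothelial cells.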
# [17] = BSK_3C_VCAM1: BioMAP Diversity Plus: 3C Assay for Vascular cell adhesion molecule 1 (VCAM1) Biomarker Activity (AID 2282999); conditions: BioMAP 3C HUVEC, VCAM1 ELISA, cytokine-stimulated; actives raise or lower the signal
# Outline: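 Human umbilical vein endothelial cells were dosed with compound for 24 h, after which cell-surface VCAM-1 was quantified by ELISA. Bidirectional curve fitting used DMSO as negative control and activity baseline.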
# [18] = target: Glucocorticoid receptor (Homo sapiens) (UniProt P04150); assay: ATG_GR_TRANS: Attagene TRANS-FACTORIAL HepG2 Assay for human Glucocorticoid Receptor (GR) (AID 2282978; active = hit-call score of the fitted dose curve at least 0.9, where 1 is the maximum;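 note: activators score as hits since higher reporter transcript over DMSO is fitted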); conditions: HepG2 Attagene TRANS GR reporter, mRNA transcription
# Chain of Glucocorticoid receptor (Homo sapiens) (P04150 whole entry, looked up, the tested form may be a part): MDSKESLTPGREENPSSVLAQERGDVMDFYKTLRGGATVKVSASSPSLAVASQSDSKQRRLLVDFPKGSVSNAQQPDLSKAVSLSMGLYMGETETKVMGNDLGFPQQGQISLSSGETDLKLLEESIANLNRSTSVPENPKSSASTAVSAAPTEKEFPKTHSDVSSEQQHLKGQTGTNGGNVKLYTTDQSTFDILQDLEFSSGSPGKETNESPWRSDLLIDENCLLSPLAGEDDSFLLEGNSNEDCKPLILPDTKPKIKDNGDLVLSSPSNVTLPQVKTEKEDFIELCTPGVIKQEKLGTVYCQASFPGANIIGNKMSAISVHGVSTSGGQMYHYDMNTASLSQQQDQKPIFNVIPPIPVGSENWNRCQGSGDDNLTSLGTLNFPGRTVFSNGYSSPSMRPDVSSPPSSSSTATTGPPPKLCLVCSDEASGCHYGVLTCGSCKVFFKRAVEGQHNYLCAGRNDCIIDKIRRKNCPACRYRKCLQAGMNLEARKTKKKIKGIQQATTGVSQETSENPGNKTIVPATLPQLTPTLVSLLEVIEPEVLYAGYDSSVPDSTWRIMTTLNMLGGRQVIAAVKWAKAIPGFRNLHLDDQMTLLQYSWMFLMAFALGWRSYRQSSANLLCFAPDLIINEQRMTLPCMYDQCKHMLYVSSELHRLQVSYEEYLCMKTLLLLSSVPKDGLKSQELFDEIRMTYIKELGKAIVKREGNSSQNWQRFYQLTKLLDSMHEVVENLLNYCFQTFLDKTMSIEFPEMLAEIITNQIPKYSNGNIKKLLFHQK
# Outline: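 Measurement of GAL4-UAS-driven reporter mRNA in human HepG2 liver cells 24 h post-dosing, using RT-PCR with fluorescent labelling and capillary electrophoresis; the transfected constructs report exogenous NR-GAL4 chimera activity, fitted upward against DMSO.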
structure (smiles),measurement,setting,value
CC(=O)C1=C(C)[C@@H]2C[C@@]3(C1)[C@H](C)CC[C@H]3C2(C)C,outcome,[1],inactive
same,outcome,[2],inactive
same,outcome,[3],inactive
same,outcome,[4],inactive
same,outcome,[5],inactive
same,AC50,[6],137 µM (active)
same,outcome,[7],inactive
same,AC50,[8],70.1 µM (active)
same,outcome,[9],inactive
same,AC50,[10],100 µM (active)
CCC(=O)OC(C)(C)C1CC=C(C)CC1 (centres undefined),outcome,[1],inactive
same,outcome,[11],inactive
same,outcome,[12],inactive
same,outcome,[13],inactive
same,outcome,[2],inactive
same,outcome,[3],inactive
same,outcome,[4],inactive
same,outcome,[5],inactive
same,outcome,[6],inactive
same,outcome,[7],inactive
same,AC50,[8],127 µM (active)
same,outcome,[9],inactive
same,outcome,[10],inactive
NC(=O)c1c(Cl)cccc1Cl,outcome,[1],inactive
same,outcome,[13],inactive
same,outcome,[14],inactive
same,outcome,[4],inactive
same,outcome,[5],inactive
same,outcome,[6],inactive
same,outcome,[7],inactive
same,outcome,[15],inactive
same,outcome,[8],inactive
same,outcome,[9],inactive
same,AC50,[16],0.0671 µM (active)
same,outcome,[17],inactive
OCCCO,outcome,[18],inactive
same,outcome,[13],inactive
same,outcome,[14],inactive
same,outcome,[2],inactive
same,outcome,[3],inactive
same,outcome,[4],inactive
same,outcome,[5],inactive
same,outcome,[6],inactive
same,outcome,[7],inactive
same,outcome,[15],inactive
same,outcome,[8],inactive
same,outcome,[9],inactive
same,outcome,[10],inactive
CC(CO)(CO)[N+](=O)[O-],outcome,[1],inactive
same,outcome,[11],inactive
same,outcome,[13],inactive
same,outcome,[2],inactive
same,outcome,[4],inactive
same,outcome,[6],inactive
same,outcome,[7],inactive
same,outcome,[8],inactive
same,outcome,[9],inactive
C/C=C(\C)C(=O)OC/C=C(\C)CCC=C(C)C,outcome,[18],inactive
same,outcome,[13],inactive
same,outcome,[14],inactive
same,outcome,[2],inactive
same,AC50,[3],20 µM (active)
same,outcome,[4],inactive
same,outcome,[5],inactive
same,outcome,[6],inactive
same,outcome,[7],inactive
same,AC50,[8],100 µM (active)
same,outcome,[9],inactive
same,outcome,[10],inactive
C[C@H](CCC(=O)O)[C@H]1CC[C@H]2[C@@H]3CC[C@@H]4C[C@H](O)CC[C@]4(C)[C@H]3CC[C@]12C,outcome,[18],inactive
same,outcome,[2],inactive
same,AC50,[3],27.7 µM (active)
same,outcome,[4],inactive
same,outcome,[5],inactive
same,AC50,[6],100 µM (active)
same,AC50,[7],156 µM (active)
same,AC50,[8],45.4 µM (active)
CC1=C(C=O)C(C)(C)CCC1,outcome,[1],inactive
same,outcome,[11],inactive
same,outcome,[12],inactive
same,outcome,[4],inactive
same,outcome,[5],inactive
same,outcome,[6],inactive
same,outcome,[7],inactive
same,outcome,[15],inactive
same,outcome,[8],inactive
same,outcome,[9],inactive
CC(C)(C)c1ccc(S)cc1,outcome,[18],inactive
same,outcome,[14],inactive
same,outcome,[2],inactive
same,outcome,[4],inactive
same,outcome,[5],inactive
same,outcome,[6],inactive
same,outcome,[7],inactive
same,AC50,[8],16.1 µM (active)
same,outcome,[9],inactive
same,outcome,[10],inactive
O=c1cc[nH]cc1,outcome,[1],inactive
same,outcome,[11],inactive
same,outcome,[13],inactive
same,outcome,[2],inactive
same,outcome,[3],inactive
same,outcome,[4],inactive
same,outcome,[6],inactive
same,outcome,[7],inactive
same,outcome,[15],inactive
same,outcome,[8],inactive
same,outcome,[9],inactive
same,outcome,[10],inactive
CCC(=O)OC/C=C(\C)CCC=C(C)C,outcome,[18],inactive
same,outcome,[13],inactive
same,outcome,[4],inactive
same,outcome,[5],inactive
same,outcome,[6],inactive
same,outcome,[7],inactive
same,outcome,[15],inactive
same,outcome,[8],inactive
same,outcome,[9],inactive
same,outcome,[10],inactive

# Reference: PubChem BioAssay (EPA / NIEHS)
